Results reported in PubChem BioAssay (NCI).
About 83,000 compounds went through this panel and 20% of them were active in at least one assay; those are over-represented in the sample as a whole.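 Treatment: one concentration, 48 hours, 96-well format. Scoring: percent growth, with anything below 10 considered active.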 Active and inactive are the calls of the source.

How the values were obtained:
Experiment in all cases: NCI-60 one-dose screen, 48 h (100 = growth as untreated, 0 = no growth, -100 = all killed)
Conditions in all cases: 10 µM unless noted
RPMI-8226 leukemia = tested on: RPMI-8226 leukemia
OVCAR-8 ovarian = tested on: OVCAR-8 ovarian
OVCAR-5 ovarian = tested on: OVCAR-5 ovarian
SK-OV-3 ovarian = tested on: SK-OV-3 ovarian
IGROV1 ovarian = tested on: IGROV1 ovarian
OVCAR-3 ovarian = tested on: OVCAR-3 ovarian
HS 578T breast = tested on: HS 578T breast
NCI/ADR-RES ovarian = tested on: NCI/ADR-RES ovarian
T-47D breast = tested on: T-47D breast
OVCAR-4 ovarian = tested on: OVCAR-4 ovarian

Measured: growth

O=C(Nc1ccc(Cl)cc1)N1CCN(c2ccc3nncn3n2)CC1
inactive: OVCAR-8 ovarian 30.5% | OVCAR-5 ovarian 87.2% | IGROV1 ovarian 72.3% | NCI/ADR-RES ovarian 63.2%
active: RPMI-8226 leukemia -20.9% | SK-OV-3 ovarian -3.29% | OVCAR-3 ovarian -7.82% | HS 578T breast -40.7% | T-47D breast -54.9%

CCOC(=O)c1ccc2[nH]c(-c3ccccc3)cc(=O)c2c1
inactive: RPMI-8226 leukemia 88.2% | OVCAR-8 ovarian 97.6% | OVCAR-5 ovarian 101% | SK-OV-3 ovarian 112% | IGROV1 ovarian 92.5% | OVCAR-3 ovarian 106% | HS 578T breast 104% | NCI/ADR-RES ovarian 102% | T-47D breast 105%

O=c1c2cc(F)ccc2sc2c(NCCN3CCCC3)nc3ccccc3c12
inactive: RPMI-8226 leukemia 33.9% | OVCAR-8 ovarian 63% | OVCAR-5 ovarian 72.1% | OVCAR-4 ovarian 54.2% | IGROV1 ovarian 61.7% | OVCAR-3 ovarian 48.8% | HS 578T breast 56.8% | NCI/ADR-RES ovarian 66.4% | T-47D breast 61.9%
